From PubChem
Dicer processing: human Dicer pre-microRNA cleavage inhibition; Q9UPY3; cat-ELCCA pre-miR-21 Dicer processing, chemiluminescence; hits give high values; z-score at 25 µM; 47,000 tested, 6% active; in the data active = z-score above about 3, passing the limit was not always enough;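 note: plate controls were vehicle for no effect and no enzyme for full effect; higher signal means more uncleaved substrate so more Dicer inhibition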
Starred values were filed as active, the others as inactive. The full list was thinned out, with hits kept by preference.

SMILES	Dicer processing
COc1cccc(N2CCn3c2nc2c3c(=O)n(CC(=O)O)c(=O)n2C)c1	1.48
O=S(=O)(c1ccccc1)c1ccc(S(=O)(=O)N2CCN(C3c4ccccc4-c4ccccc43)CC2)s1	3.36*
COc1ccc(-c2nc(=S)c3c(n2CCCN(C)C)CC(C)(C)OC3)cc1	3.13*
C/C(=N\Nc1cc(C(F)(F)F)ccn1)c1ccc(Oc2ncc([N+](=O)[O-])s2)cc1	-0.22
CCOC(=O)c1ccc2c(c1)C1C=CCC1C(c1ccc(Br)cc1)N2 (centres undefined)	5.61*
O=S(=O)(c1ccc2ccccc2c1)N1CCCCC1	1.16
Cc1ccc(S(=O)(=O)Oc2ccc(/C=C3\NC(=O)NC3=O)cc2)cc1	-0.5
CSc1nc(C)nc(N/C=C(\C#N)S(=O)(=O)c2ccccc2)n1	0.61
O=C(Nc1nc2ccccc2c(=O)s1)c1ccccc1	1.04
COc1ccc(-c2ccc(C#N)c(SCc3ccncc3)n2)cc1	-0.07
Cc1ccc(C2CC(C(F)(F)F)n3ncc(C(=O)O)c3N2)cc1 (centres undefined)	0.54
Cc1ccc(C(=O)CC2(O)C(=O)N(CCc3ccccc3)c3ccc(Br)cc32)s1 (centres undefined)	4.9*
CC1=C(C(=O)OC2CCCCC2)C(c2ccc(C)cc2)C2=C(CCCC2=O)N1 (centres undefined)	-0.55
CCOC(=O)C1=NNC2C(=O)N(c3ccccc3)C(=O)C12 (centres undefined)	0.66
O=C1C=C(NC2Cc3ccccc3C2)CC(c2cccc(Cl)c2)C1 (centres undefined)	-0.95
COc1ccc(Nc2cc(-c3ccccc3)nc3ncnn23)c(OC)c1	3.66*
O=S(=O)(c1ccc(F)cc1)N1CCN(Cc2ccc3c(c2)OCO3)CC1	3.16*
Cc1cccc(NC(c2ccc3c(c2)OCO3)c2ccc3cccnc3c2O)n1 (centres undefined)	2.33
CCC(C)NC(=O)c1nn2c(c1Cl)NC(c1ccc(Cl)cc1)CC2C(F)(F)F (centres undefined)	4.94*
COc1cc(C)nc(N(C#N)C(C)C)n1	-1.58
COc1ccc(C2CC(=O)C3=C(C2)Nc2ccccc2NC3c2ccc(OC(C)=O)c(OC)c2)cc1 (centres undefined)	1.56
N#Cc1cn(-c2ccccc2)c(=O)[nH]c1=O	-0.85
O=C(O)c1ccc2c(c1)[C@@H]1C=CC[C@@H]1[C@H](c1ccccc1Br)N2	3.11*
C#CC(C)(C)NC(=O)c1ccc(C(C)(C)C)cc1	-0.27
COc1ccc(/C(O)=C2\C(=O)C(=O)N(Cc3cccnc3)C2c2ccc(O)c(OC)c2)cc1 (centres undefined)	1.69
SMILES	Dicer processing
CN(C(=O)c1ccc2c(c1)CCO2)C(C)(C)C	-0.86
CSC(N)=Nc1cc(C)c(C)cc1C	1.39
COc1ccc(-c2coc3cc4oc(=O)c5cc(OC)ccc5c4cc23)cc1	3.79*
CC1(C(=O)O)Cc2ccccc2C(=O)O1 (centres undefined)	3.9*
CCOC(=O)c1nc[nH]c1C(=O)OCC	0.53
CCc1nc2ccccc2n1CC(O)COc1ccc(Cl)cc1 (centres undefined)	-0.72
COc1cc(OCc2ccccc2)ccc1CN1CCN(C)CC1	-0.73
CCOC(=O)c1ccc(Oc2nc(NC)nc(SC)n2)cc1	5.61*
N#Cc1c(-c2ccccc2)nc(SCc2ccccc2)[nH]c1=O	0.36
CC1=C(C(=O)OC2CCCCC2)C(c2ccccc2Br)CC(=O)N1 (centres undefined)	0.28
CC1(C)Cc2c(sc(NC(=O)CN3C(=O)C4CC=C(Cl)CC4C3=O)c2C#N)CO1 (centres undefined)	4.82*
COc1ccc(C2CC(C(F)(F)F)n3ncc(C(=O)O)c3N2)cc1OC (centres undefined)	0.76
C=CCn1c(=S)[nH]c2c(OC)c(OC)c(OC)cc2c1=O	-0.05
Cc1nnc(SCC(=O)Nc2ccccc2Cl)n1-c1ccc2c(c1)OCCO2	-0.83
CN(C)/C=C/C(=O)c1ccc(Br)s1	-0.94
COCCCn1c2c(c(=O)[nH]c1=O)C(c1ccc(Cl)cc1)C1=C(N2)c2ccccc2C1=O (centres undefined)	-1.33
FC(F)(F)c1ccc2nc(SCc3cc(Cl)cc4c3OCOC4)[nH]c2c1	-0.76
Cn1nnc(-c2cc(Cl)cc(Cl)c2)n1	0.97
CCCCCSc1nnc2c(n1)OC(C)=Nc1ccccc1-2	0.64
CNc1scnc1S(=O)(=O)c1ccc(C)cc1	0.76
Cc1cccc(NC(=O)/C=C/C(=O)O)c1	-0.11
O=C1NCCN=C(c2ccccc2)c2ccccc21	0.36
CC(C)(C)C(=O)/C(C#N)=C/c1c(Cl)cccc1Cl	-0.78
CN1CC(=O)N/C1=N\C(=O)Nc1cccc(Cl)c1	-1.5
Cc1ccnc(NC(c2ccc(N(C)C)cc2)c2ccc3cccnc3c2O)c1 (centres undefined)	6.27
SMILES	Dicer processing
S=C(NNc1ccccc1)Nc1c(Cl)cccc1Cl	-2.56
CCSc1nnc2c(n1)OC(c1ccc(O)c(OC)c1)Nc1ccccc1-2 (centres undefined)	1.27
CC1CN(C(C#N)c2c(F)cccc2Cl)CC(C)O1 (centres undefined)	-0.25
Cc1nc(COc2ccccc2Cl)sc1-c1ccnc(SCC(=O)c2cccc([N+](=O)[O-])c2)n1	0.36
CCc1ccc(NS(C)(=O)=O)cc1	1.17
CC1(C)CC(=O)C2=C(C1)NC(=O)CC2C(=O)Nc1ccc(F)cc1 (centres undefined)	-3.29
